Among all 5,500 compounds or so, about 2,000 (36%) were called active. Not shown: some 18% with an inconclusive outcome. Rule as the data show it: active = normalized growth mostly below about 0.91 (no sharp cut-off); inconclusive = no clear call, values can overlap the other calls; inactive = mostly above about 0.92. Some of the results follow.
Experiment: chemical genetic growth profiling, strain panel (AID 1159580);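 also: tested at 20 µM; growth read once vehicle control cultures reached saturation at 30 °C; 1 = growth at the plate median or of vehicle wells; lower values mean less growth of the strain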
Conditions: growth OD

Measured: normalized growth

O=C(O[C@@H]1Cc2c(O)cc(O)cc2O[C@@H]1c1cc(O)c(=O)c2c(O)c(O)cc([C@H]3Oc4cc(O)cc(O)c4C[C@H]3O)c2c1)c1cc(O)c(O)c(O)c1
active: S. cerevisiae deletion strains, locus YKL160W, strain elf1, stronger effect = lower value 0.709 | S. cerevisiae deletion strains, locus YKL190W, strain CNB1, stronger effect = lower value 0.211 | S. cerevisiae deletion strains, locus YKR001C, strain vps1, stronger effect = lower value 0.809 | S. cerevisiae deletion strains, locus YLL001W, strain dnm1, stronger effect = lower value 0.658 | S. cerevisiae deletion strains, locus YLL026W, stronger effect = lower value 0.719 | S. cerevisiae deletion strains, locus YLL041C, strain sdh2, stronger effect = lower value 0.79 | S. cerevisiae deletion strains, locus YLR027C, strain aat2, stronger effect = lower value 0.495 | S. cerevisiae deletion strains, locus YLR039C, strain RIC1, stronger effect = lower value 0.271 | S. cerevisiae deletion strains, locus YLR058C, strain SHM2, stronger effect = lower value 0.219 | S. cerevisiae deletion strains, locus YLR221C, strain rsa3, stronger effect = lower value 0.699 | S. cerevisiae deletion strains, locus YLR258W, strain gsy2, stronger effect = lower value 0.638 | S. cerevisiae deletion strains, locus YLR262C, strain YPT6 (second series), stronger effect = lower value 0.524 | S. cerevisiae deletion strains, locus YLR262C, strain YPT6, stronger effect = lower value 0.552 | S. cerevisiae deletion strains, locus YLR268W, strain sec22, stronger effect = lower value 0.644 | S. cerevisiae deletion strains, locus YLR320W, strain mms22, stronger effect = lower value 0.635 | S. cerevisiae deletion strains, locus YLR330W, strain CHS5, stronger effect = lower value 0.791 | S. cerevisiae deletion strains, locus YLR342W, strain FKS1, stronger effect = lower value 0.423 | S. cerevisiae deletion strains, locus YLR357W, strain rsc2, stronger effect = lower value 0.624 | S. cerevisiae deletion strains, locus YLR370C, strain arc18, stronger effect = lower value 0.593 | S. cerevisiae deletion strains, locus YLR371W, strain rom2, stronger effect = lower value 0.661 | S. cerevisiae deletion strains, locus YLR384C, strain iki3, stronger effect = lower value 0.784 | S. cerevisiae deletion strains, locus YLR418C, strain cdc73, stronger effect = lower value 0.505 | S. cerevisiae deletion strains, locus YML016C, strain PPZ1, stronger effect = lower value 0.111 | S. cerevisiae deletion strains, locus YML120C, strain ndi1, stronger effect = lower value 0.727 | S. cerevisiae deletion strains, locus YMR058W, strain fet3, stronger effect = lower value 0.0992 | S. cerevisiae deletion strains, locus YMR129W, stronger effect = lower value 0.789 | S. cerevisiae deletion strains, locus YMR205C, strain PFK2, stronger effect = lower value 0.416 | S. cerevisiae deletion strains, locus YMR223W, strain ubp8, stronger effect = lower value 0.844 | S. cerevisiae deletion strains, locus YMR231W, strain pep5, stronger effect = lower value 0.229 | S. cerevisiae deletion strains, locus YMR263W, strain SAP30, stronger effect = lower value 0.743 | S. cerevisiae deletion strains, locus YMR307W, strain GAS1, stronger effect = lower value 0.426 | S. cerevisiae deletion strains, locus YNL067W, strain RPL9B, stronger effect = lower value 0.547 | S. cerevisiae deletion strains, locus YNL071W, strain lat1, stronger effect = lower value 0.747 | S. cerevisiae deletion strains, locus YNL209W, strain ssb2, stronger effect = lower value 0.141 | S. cerevisiae deletion strains, locus YNL233W, strain BNI4, stronger effect = lower value 0.623 | S. cerevisiae deletion strains, locus YNL248C, strain rpa49, stronger effect = lower value 0.862 | S. cerevisiae deletion strains, locus YNL322C, strain KRE1, stronger effect = lower value 0.243 | S. cerevisiae deletion strains, locus YNR052C, strain pop2, stronger effect = lower value 0.754 | S. cerevisiae deletion strains, locus YOL147C, strain pex11, stronger effect = lower value 0.862 | S. cerevisiae deletion strains, locus YOR001W, strain rrp6, stronger effect = lower value 0.736 | S. cerevisiae deletion strains, locus YOR061W, strain CKA2, stronger effect = lower value 0.441 | S. cerevisiae deletion strains, locus YOR069W, strain VPS5, stronger effect = lower value 0.503 | S. cerevisiae deletion strains, locus YOR070C, strain gyp1, stronger effect = lower value 0.569 | S. cerevisiae deletion strains, locus YOR080W, strain dia2, stronger effect = lower value 0.253 | S. cerevisiae deletion strains, locus YOR083W, strain WHI5, stronger effect = lower value 0.541 | S. cerevisiae deletion strains, locus YOR106W, strain vam3, stronger effect = lower value 0.143 | S. cerevisiae deletion strains, locus YOR184W, strain ser1, stronger effect = lower value 0.649 | S. cerevisiae deletion strains, locus YOR265W, strain rbl2, stronger effect = lower value 0.699 | S. cerevisiae deletion strains, locus YOR270C, strain vph1, stronger effect = lower value 0.255 | S. cerevisiae deletion strains, locus YOR290C, strain snf2, stronger effect = lower value 0.487 | S. cerevisiae deletion strains, locus YPL051W, strain arl3, stronger effect = lower value 0.279 | S. cerevisiae deletion strains, locus YPL078C, strain atp4, stronger effect = lower value 0.731 | S. cerevisiae deletion strains, locus YPL106C, strain sse1, stronger effect = lower value 0.66 | S. cerevisiae deletion strains, locus YPL240C, strain hsp82, stronger effect = lower value 0.779 | S. cerevisiae deletion strains, locus YPL241C, strain CIN2, stronger effect = lower value 0.509 | S. cerevisiae deletion strains, locus YPR167C, strain met16, stronger effect = lower value 0.918 | S. cerevisiae deletion strains, strain wtn01, stronger effect = lower value 0.679 | S. cerevisiae strains, strain wild type, stronger effect = lower value 0.0985
inactive: S. cerevisiae deletion strains, locus YJR066W, strain TOR1, stronger effect = lower value 0.969 | S. cerevisiae deletion strains, locus YKL009W, strain mrt4, stronger effect = lower value 1.05 | S. cerevisiae deletion strains, locus YKL068W, stronger effect = lower value 1.04 | S. cerevisiae deletion strains, locus YKL085W, strain MDH1 (second series), stronger effect = lower value 1.03 | S. cerevisiae deletion strains, locus YKL085W, strain MDH1, stronger effect = lower value 1.03 | S. cerevisiae deletion strains, locus YKR026C, strain gcn3, stronger effect = lower value 0.988 | S. cerevisiae deletion strains, locus YKR091W, strain srl3, stronger effect = lower value 0.944 | S. cerevisiae deletion strains, locus YLR102C, strain apc9, stronger effect = lower value 1.02 | S. cerevisiae deletion strains, locus YLR113W, strain HOG1, stronger effect = lower value 1.11 | S. cerevisiae deletion strains, locus YML032C, strain rad52, stronger effect = lower value 0.968 | S. cerevisiae deletion strains, locus YML124C, strain tub3, stronger effect = lower value 0.949 | S. cerevisiae deletion strains, locus YMR078C, strain ctf18, stronger effect = lower value 1.01 | S. cerevisiae deletion strains, locus YMR125W, strain sto1, stronger effect = lower value 1.04 | S. cerevisiae deletion strains, locus YNL183C, strain NPR1, stronger effect = lower value 0.963 | S. cerevisiae deletion strains, locus YNL250W, strain rad50, stronger effect = lower value 1.05 | S. cerevisiae deletion strains, locus YNL271C, strain bni1, stronger effect = lower value 1 | S. cerevisiae deletion strains, locus YNL298W, strain CLA4, stronger effect = lower value 0.998 | S. cerevisiae deletion strains, locus YNL307C, strain MCK1, stronger effect = lower value 1.01 | S. cerevisiae deletion strains, locus YNL322C, strain KRE1 (second series), stronger effect = lower value 0.941 | S. cerevisiae deletion strains, locus YNR049C, strain mso1, stronger effect = lower value 0.945 | S. cerevisiae deletion strains, locus YOL012C, strain htz1 0.255 | S. cerevisiae deletion strains, locus YOR136W, strain idh2, stronger effect = lower value 0.929 | S. cerevisiae deletion strains, locus YOR144C, strain elg1, stronger effect = lower value 0.943 | S. cerevisiae deletion strains, locus YOR231W, strain MKK1, stronger effect = lower value 1.02 | S. cerevisiae deletion strains, locus YOR316C, strain cot1, stronger effect = lower value 1.02 | S. cerevisiae deletion strains, locus YPL256C, strain CLN2, stronger effect = lower value 1.06 | S. cerevisiae deletion strains, locus YPR119W, strain clb2, stronger effect = lower value 1.02 | S. cerevisiae deletion strains, locus YPR141C, strain kar3, stronger effect = lower value 1.03 | S. cerevisiae deletion strains, locus YPR163C, strain tif3, stronger effect = lower value 0.974
